Laboratory results taken from PMC7862700, “An all-to-all approach to the identification of sequence-specific readers for epigenetic DNA modifications on cytosine”.

Tests used:
Experiment in all cases: DAPPL (digital affinity profiling via proximity ligation, sequencing); 10 mM Tris-HCl pH 7.5, 50 mM NaCl, 1 mM DTT, 4% glycerol, room temperature, 30 min; GST-TFs on glutathione beads, 16-mer random dsDNA library, 0.1% formaldehyde crosslink after washing; high values mean tight binding
Settings in all cases: protein: recombinant; tags: N-terminal GST; dsDNA, one strand shown
ERF = target: T1, ERF (Homo sapiens, UniProt P50548 1-548)
T1 sequence: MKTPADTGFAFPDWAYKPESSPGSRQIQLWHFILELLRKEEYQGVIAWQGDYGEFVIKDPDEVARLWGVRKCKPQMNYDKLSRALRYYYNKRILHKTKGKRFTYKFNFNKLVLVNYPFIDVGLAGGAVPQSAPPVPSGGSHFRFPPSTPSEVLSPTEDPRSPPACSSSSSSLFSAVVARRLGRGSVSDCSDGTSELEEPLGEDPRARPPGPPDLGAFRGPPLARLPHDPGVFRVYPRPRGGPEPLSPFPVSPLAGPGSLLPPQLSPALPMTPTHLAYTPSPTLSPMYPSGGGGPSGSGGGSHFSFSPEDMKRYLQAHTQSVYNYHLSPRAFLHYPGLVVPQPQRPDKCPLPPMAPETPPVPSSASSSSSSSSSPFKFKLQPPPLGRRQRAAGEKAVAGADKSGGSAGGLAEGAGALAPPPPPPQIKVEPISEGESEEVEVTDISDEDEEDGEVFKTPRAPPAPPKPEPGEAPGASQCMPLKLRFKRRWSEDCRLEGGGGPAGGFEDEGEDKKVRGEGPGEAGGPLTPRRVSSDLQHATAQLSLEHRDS
Method in brief: (§1)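 GST fusions of human transcription factors were expressed in yeast and captured with glutathione beads. Once given DNA barcodes and pooled alongside a tag-only sample, they were incubated for 30 min at room temperature with 200 nmole of a random double-stranded 16-mer DNA library in Tris/NaCl/DTT/glycerol buffer, then washed, crosslinked (0.1% formaldehyde), proximity-ligated, PCR-amplified and sequenced on an Illumina NextSeq500. The binding signal of each hexamer is its read frequency for a factor divided by its frequency for the tag-only sample.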

ETV3L = target: T2, ETV3L (Homo sapiens, UniProt Q6ZN32 1-361)
T2 sequence: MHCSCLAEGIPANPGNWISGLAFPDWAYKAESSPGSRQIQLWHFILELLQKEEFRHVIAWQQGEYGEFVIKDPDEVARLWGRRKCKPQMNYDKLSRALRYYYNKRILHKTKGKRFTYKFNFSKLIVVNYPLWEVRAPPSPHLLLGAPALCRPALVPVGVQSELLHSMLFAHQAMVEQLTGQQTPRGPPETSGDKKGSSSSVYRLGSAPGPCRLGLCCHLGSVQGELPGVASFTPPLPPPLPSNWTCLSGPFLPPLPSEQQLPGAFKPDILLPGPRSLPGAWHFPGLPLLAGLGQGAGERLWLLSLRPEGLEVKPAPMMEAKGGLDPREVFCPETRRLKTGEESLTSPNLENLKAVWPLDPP
Method in brief: as §1

ETS2 = target: T3, ETS2 (Homo sapiens, UniProt P15036 1-469)
T3 sequence: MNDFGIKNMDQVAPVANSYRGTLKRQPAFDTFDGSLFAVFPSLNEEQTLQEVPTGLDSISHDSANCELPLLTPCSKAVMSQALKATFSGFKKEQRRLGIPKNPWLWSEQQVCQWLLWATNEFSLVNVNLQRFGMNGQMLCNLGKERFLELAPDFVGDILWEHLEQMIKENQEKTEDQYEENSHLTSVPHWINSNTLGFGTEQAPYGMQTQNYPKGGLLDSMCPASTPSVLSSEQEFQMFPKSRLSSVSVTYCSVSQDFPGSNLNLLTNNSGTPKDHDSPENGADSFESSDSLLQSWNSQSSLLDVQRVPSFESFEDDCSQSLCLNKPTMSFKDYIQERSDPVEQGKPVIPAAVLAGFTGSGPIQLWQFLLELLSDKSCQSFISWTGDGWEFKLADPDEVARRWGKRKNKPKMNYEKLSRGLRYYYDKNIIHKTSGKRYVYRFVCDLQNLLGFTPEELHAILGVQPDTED
Method in brief: as §1

SPDEF = target: T4, SPDEF (Homo sapiens, UniProt O95238 1-335)
T4 sequence: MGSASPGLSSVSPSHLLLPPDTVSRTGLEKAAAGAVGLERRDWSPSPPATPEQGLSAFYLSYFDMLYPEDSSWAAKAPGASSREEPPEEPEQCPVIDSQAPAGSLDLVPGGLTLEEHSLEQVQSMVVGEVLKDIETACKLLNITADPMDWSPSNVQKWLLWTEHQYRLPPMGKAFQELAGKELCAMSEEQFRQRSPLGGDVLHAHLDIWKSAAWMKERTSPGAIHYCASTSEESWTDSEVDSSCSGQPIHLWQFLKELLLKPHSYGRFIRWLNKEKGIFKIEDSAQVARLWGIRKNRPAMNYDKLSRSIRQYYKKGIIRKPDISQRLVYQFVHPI
Method in brief: as §1

ETV7 = target: T5, ETV7 (Homo sapiens, UniProt Q9Y603 1-341)
T5 sequence: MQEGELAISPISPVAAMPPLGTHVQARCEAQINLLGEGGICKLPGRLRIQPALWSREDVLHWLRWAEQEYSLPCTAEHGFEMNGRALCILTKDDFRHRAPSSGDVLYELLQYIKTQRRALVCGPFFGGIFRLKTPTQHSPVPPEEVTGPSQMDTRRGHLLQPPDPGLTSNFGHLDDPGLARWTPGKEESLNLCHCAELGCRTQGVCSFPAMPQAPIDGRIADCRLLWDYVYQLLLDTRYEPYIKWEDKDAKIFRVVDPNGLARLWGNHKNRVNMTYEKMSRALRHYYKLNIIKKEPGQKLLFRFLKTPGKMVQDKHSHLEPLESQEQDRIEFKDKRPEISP
Method in brief: as §1

ELF5 = target: T6, ELF5 (Homo sapiens, UniProt Q9UKW6-2 1-255)
T6 sequence: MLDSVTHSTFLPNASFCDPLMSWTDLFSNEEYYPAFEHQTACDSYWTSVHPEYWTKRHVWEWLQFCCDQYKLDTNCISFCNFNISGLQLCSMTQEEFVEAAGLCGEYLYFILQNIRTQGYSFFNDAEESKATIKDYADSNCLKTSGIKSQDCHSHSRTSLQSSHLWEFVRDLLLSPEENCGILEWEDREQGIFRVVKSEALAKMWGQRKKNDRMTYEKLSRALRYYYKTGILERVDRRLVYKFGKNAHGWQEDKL
Method in brief: as §1

ETV3 = target: T7, ETV3 (Homo sapiens, UniProt P41162-2 1-143)
T7 sequence: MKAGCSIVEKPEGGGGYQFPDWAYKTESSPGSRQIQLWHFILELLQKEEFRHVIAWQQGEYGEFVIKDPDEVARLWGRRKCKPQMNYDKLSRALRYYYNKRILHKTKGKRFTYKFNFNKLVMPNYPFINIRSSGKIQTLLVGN
Method in brief: as §1

ETV6 = ETV6 (Homo sapiens, UniProt P41212 1-452)
Sequence of ETV6 (P41212 whole entry): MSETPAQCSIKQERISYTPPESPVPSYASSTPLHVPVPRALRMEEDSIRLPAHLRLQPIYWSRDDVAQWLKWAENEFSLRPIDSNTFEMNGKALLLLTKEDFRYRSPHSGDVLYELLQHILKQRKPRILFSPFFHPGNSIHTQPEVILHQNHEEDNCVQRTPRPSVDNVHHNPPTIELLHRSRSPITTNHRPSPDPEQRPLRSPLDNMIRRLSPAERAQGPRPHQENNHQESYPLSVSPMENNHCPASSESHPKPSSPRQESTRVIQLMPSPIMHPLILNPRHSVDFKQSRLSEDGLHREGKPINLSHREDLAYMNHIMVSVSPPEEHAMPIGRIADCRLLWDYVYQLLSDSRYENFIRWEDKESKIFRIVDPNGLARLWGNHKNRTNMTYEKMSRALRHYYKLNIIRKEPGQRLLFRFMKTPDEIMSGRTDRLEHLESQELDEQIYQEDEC
Method in brief: as §1

| Sequence | binding signal (ERF) | binding signal (ETV3L) | binding signal (ETS2) | binding signal (SPDEF) | binding signal (ETV7) | binding signal (ELF5) | binding signal (ETV3) | binding signal (ETV6) |
| --- | --- | --- | --- | --- | --- | --- | --- | --- |
| TAACTG | 1.11 fold enrichment (6-mer frequency, TF over GST control) | 1.23 fold enrichment (6-mer frequency, TF over GST control) | 1.31 fold enrichment (6-mer frequency, TF over GST control) | 1.2 fold enrichment (6-mer frequency, TF over GST control) | 1.28 fold enrichment (6-mer frequency, TF over GST control) | 1.16 fold enrichment (6-mer frequency, TF over GST control) | 1.25 fold enrichment (6-mer frequency, TF over GST control) | 1.26 fold enrichment (6-mer frequency, TF over GST control) |
| ATTACC | 1.18 fold enrichment (6-mer frequency, TF over GST control) | 1.2 fold enrichment (6-mer frequency, TF over GST control) | 1.27 fold enrichment (6-mer frequency, TF over GST control) | 1.18 fold enrichment (6-mer frequency, TF over GST control) | 1.28 fold enrichment (6-mer frequency, TF over GST control) | 1.32 fold enrichment (6-mer frequency, TF over GST control) | 1.31 fold enrichment (6-mer frequency, TF over GST control) | 1.33 fold enrichment (6-mer frequency, TF over GST control) |
| TAGTTT | 1.36 fold enrichment (6-mer frequency, TF over GST control) | 1.31 fold enrichment (6-mer frequency, TF over GST control) | 1.19 fold enrichment (6-mer frequency, TF over GST control) | 1.16 fold enrichment (6-mer frequency, TF over GST control) | 1.19 fold enrichment (6-mer frequency, TF over GST control) | 1.18 fold enrichment (6-mer frequency, TF over GST control) | 1.32 fold enrichment (6-mer frequency, TF over GST control) | 1.23 fold enrichment (6-mer frequency, TF over GST control) |
| GCTTCC | 3.06 fold enrichment (6-mer frequency, TF over GST control) | 3.36 fold enrichment (6-mer frequency, TF over GST control) | 3.56 fold enrichment (6-mer frequency, TF over GST control) | 3.67 fold enrichment (6-mer frequency, TF over GST control) | 3.14 fold enrichment (6-mer frequency, TF over GST control) | 4.78 fold enrichment (6-mer frequency, TF over GST control) | 3.8 fold enrichment (6-mer frequency, TF over GST control) | 4.28 fold enrichment (6-mer frequency, TF over GST control) |
| ATCGAA | 1.18 fold enrichment (6-mer frequency, TF over GST control) | 1.16 fold enrichment (6-mer frequency, TF over GST control) | 1.2 fold enrichment (6-mer frequency, TF over GST control) | 1.09 fold enrichment (6-mer frequency, TF over GST control) | 1.25 fold enrichment (6-mer frequency, TF over GST control) | 1.05 fold enrichment (6-mer frequency, TF over GST control) | 1.03 fold enrichment (6-mer frequency, TF over GST control) | 1.05 fold enrichment (6-mer frequency, TF over GST control) |
| CTATGG | 1.11 fold enrichment (6-mer frequency, TF over GST control) | 1.16 fold enrichment (6-mer frequency, TF over GST control) | 1.16 fold enrichment (6-mer frequency, TF over GST control) | 1.29 fold enrichment (6-mer frequency, TF over GST control) | 1.39 fold enrichment (6-mer frequency, TF over GST control) | 1.09 fold enrichment (6-mer frequency, TF over GST control) | 1.29 fold enrichment (6-mer frequency, TF over GST control) | 1.09 fold enrichment (6-mer frequency, TF over GST control) |
| CAAAAT | 1.33 fold enrichment (6-mer frequency, TF over GST control) | 1.19 fold enrichment (6-mer frequency, TF over GST control) | 1.2 fold enrichment (6-mer frequency, TF over GST control) | 1.1 fold enrichment (6-mer frequency, TF over GST control) | 1.28 fold enrichment (6-mer frequency, TF over GST control) | 1.13 fold enrichment (6-mer frequency, TF over GST control) | 1.12 fold enrichment (6-mer frequency, TF over GST control) | 1.26 fold enrichment (6-mer frequency, TF over GST control) |
